The text below walks through data of PubChem BioAssay (NCI).

The panel holds about 79,000 compounds, 15% with a hit somewhere; the sample as a whole holds those more often. Values without a mark were called inactive. The source made the active and inactive calls. Cut-off read from the data, not from the text of the source: active = growth inhibition above about 70%; inactive = the rest.

The nature of assay [1]: NCI Yeast Anticancer Drug Screen. Data for the rad50 strain (AID 155).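 Note: 0% = growth of vehicle-only cultures of the same strain.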 The settings on record: S. cerevisiae rad50 strain growth inhibition, hits give high values; at 50.0 µM unless noted. Summed up:
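Yeast carrying a defined DNA repair defect were exposed to test compounds, and growth was compared with vehicle-treated controls to give percent inhibition.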

A short description of assay [2]: NCI Yeast Anticancer Drug Screen. Data for the mec2-1 strain (AID 157). The settings on record: S. cerevisiae mec2-1 strain, hits give high values; at 50.0 µM unless noted. Summed up: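 Growth inhibition is read against vehicle-treated controls after compound exposure of the mec2-1 yeast strain, which is defective in DNA damage repair or cell cycle control.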
A short description of assay [3]: NCI Yeast Anticancer Drug Screen. Data for the sgs1 mgt1 strain (AID 161).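 Note: 0% = growth of cultures given vehicle only.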 Particulars: S. cerevisiae sgs1 mgt1 strain, hits give high values; at 50.0 µM unless noted. Put shortly: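 Percent growth inhibition was derived by comparing compound-exposed mutant yeast with vehicle-exposed cultures. The strain carries alterations in DNA damage repair.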
Assay [4] in a line: NCI Yeast Anticancer Drug Screen. Data for the cln2 rad14 strain (AID 165).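 Note: 0% = growth equal to vehicle treated cultures.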 Particulars: S. cerevisiae cln2 rad14 strain, hits give high values; at 50.0 µM unless noted. Summed up:
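Growth inhibition, relative to vehicle-treated controls, is the read-out. The test organism is a yeast strain with defined genetic alterations, cln2 rad14.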

The nature of assay [5]: NCI Yeast Anticancer Drug Screen. Data for the bub3 strain (AID 167). Particulars: S. cerevisiae bub3 mutant strain, hits give high values; at 50.0 µM unless noted. Summed up:
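Compounds were applied to a genetically altered yeast strain carrying a cell-cycle control defect. Growth inhibition was scored against vehicle-treated controls.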

Assay [6] can be described thus: NCI Yeast Anticancer Drug Screen. Data for the mlh1 rad18 strain (AID 175). The settings on record: S. cerevisiae mlh1 rad18 strain growth inhibition, hits give high values; at 50.0 µM unless noted. Summed up:
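Cells of a genetically altered yeast strain, deficient in DNA damage repair, were treated with compound. Their growth was then compared with that of vehicle-treated cultures to give inhibition.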

For `S=C(NC1CCCCC1)SSSSC(=S)NC1CCCCC1`, the growth inhibition in assay [1] was 15.7%; in assay [2], 5%; in assay [3], 22.2%; in assay [4] it was 9.55%; in assay [5] it was 13.9%; in assay [6], 20.2%.

On to `O=C(COc1cc(Cl)c(Cl)cc1Cl)Nc1ccc(Cl)cc1`, for which the growth inhibition was 14.7% in assay [1]; 19.9% in assay [2]; 18% in assay [3]; 17.2% in assay [4]; 17.1% in assay [5]; 11.2% in assay [6].

For `O=c1nc2c(c(-c3ccc(F)cc3)[nH]1)COC/C2=C\c1ccc(F)cc1`, the growth inhibition in assay [1] is 18.2%; in assay [2], 11.3%; in assay [3] it was 34.5%; in assay [4] it was 21.1%; in assay [5], 28.6%; in assay [6], 33.2%.

For `C/C(=N\NC(=O)Nc1ccc(N=Nc2ccccc2)cc1)c1ccncc1`, the growth inhibition in assay [1] is 17.4%; in assay [2], 10.5%; in assay [3], 19.1%; in assay [4], 1.5%; in assay [5], 14.3%; in assay [6], 10.7%.

`CCOCCOC(=O)COc1ccccc1`: the growth inhibition in assay [1] is 12.8%; in assay [2], 16.4%; in assay [3], 17.6%; in assay [4] it was 7%; in assay [5], -7.85%; in assay [6] it was 3.65%.

Turning to `C=CC[N+]1(CCOC(=O)C(c2ccccc2)C2C=CCC2)CCCC1` (stereo unspecified), the growth inhibition in assay [1] was -17.1%; in assay [2], 1.35%; in assay [3], -6.9%; in assay [4], -13.8%; in assay [5] it was -13.9%; in assay [6], -22.4%.

As for `CCOC(=O)c1sc(N)nc1N1CCCC1`, the growth inhibition in assay [1] is 1.65%; in assay [2], -23.9%; in assay [3] it was -9.65%; in assay [4], 10.1%; in assay [5] it was 7%; in assay [6] it was -2.25%.

As for `COc1ccc(/C(=N/N)C(C)(C)C)cc1`, the growth inhibition was 5.8% in assay [1]; -2.8% in assay [2]; -7.95% in assay [3]; -15.8% in assay [4]; -1.6% in assay [5]; -1.9% in assay [6].

As to `COc1ccc2c(c1OC(C)=O)-c1cc(OC(C)=O)cc3c1C(C2)N(C(=O)CBr)CC3` (stereo unspecified), the growth inhibition in assay [1] is 62%; in assay [2] it was 54.2%; in assay [3], 70.2% (active); in assay [4] it was 36%; in assay [5] it was 20.5%; in assay [6], 59.4%.

As for `CCOC(=O)COc1ccc(OC)c2c1C(=O)CCC2`, the growth inhibition in assay [1] is 21.1%; in assay [2], 16.7%; in assay [3], 6.15%; in assay [4], 29.2%; in assay [5], 10%; in assay [6] it was 15%.

Regarding `CCOC(OCC)c1cc(=O)[nH]c(NC(C)=O)n1`, the growth inhibition in assay [1] was -1.15%; in assay [2] it was 0.05%; in assay [3] it was 10%; in assay [4] it was -11.9%; in assay [5], -1.25%; in assay [6], 5.4%.

Consider `COc1cc(OC)c(NC(=O)C2=C(C)NC(C)=C(C(=O)Nc3cc(Cl)c(OC)cc3OC)C2c2cccc([N+](=O)[O-])c2)cc1Cl`, for which the growth inhibition in assay [1] is 9.25%; in assay [2], 23.9%; in assay [3], 22.9%; in assay [4] it was 36.1%; in assay [5], 14.4%; in assay [6] it was 3.7%.

Turning to `COC1(OC)CC2C(=O)N(Cc3ccccc3)C1CC2S(=O)(=O)c1ccccc1` (stereo unspecified), the growth inhibition in assay [1] was 6.7%; in assay [2], -2.1%; in assay [3], -16.1%; in assay [4] it was 22.8%; in assay [5], -2.3%; in assay [6], 11.4%.

`OC(COc1cccc(C(F)(F)F)c1)CN1CCN(c2ccc(F)cc2)CC1` (stereo unspecified): the growth inhibition in assay [1] was 86.8% (active); in assay [2] it was 88% (active); in assay [3], 96.3% (active); in assay [4], 88.5% (active); in assay [5] it was 86.4% (active); in assay [6], 92.2% (active).

In the case of `C=CCOC(=O)NC(CC(C)C)C(=O)NCC(N)=O` (stereo unspecified), the growth inhibition in assay [1] is -10.4%; in assay [2], 1.9%; in assay [3], -4.3%; in assay [4], -10.9%; in assay [5] it was -45.5%; in assay [6] it was -28%.

Turning to `COc1ccc(/C=C(\C(=O)OCC(C)C)c2ccc(OC)c(OC)c2)cc1OC`, the growth inhibition in assay [1] was 2.6%; in assay [2], -17.1%; in assay [3], 8.5%; in assay [4], -6.15%; in assay [5], -7.2%; in assay [6], 16.4%.

Take `CCC1CC(C)=CCN1S(=O)(=O)c1ccc(C)cc1` (stereo unspecified): the growth inhibition is -12.6% in assay [1]; -2.3% in assay [2]; 4.4% in assay [3]; 18.6% in assay [4]; 12.2% in assay [5]; 2.35% in assay [6].

Turning to `O=C(OC(c1ccccc1)C(c1ccccc1)N1CCOCC1)c1ccc([N+](=O)[O-])cc1` (stereo unspecified), the growth inhibition was 54.8% in assay [1]; 8.3% in assay [2]; 55.4% in assay [3]; -4.9% in assay [4]; 17.1% in assay [5]; 54.6% in assay [6].

`N=C(N)SCCc1cn2ccccc2n1`: the growth inhibition was -5.45% in assay [1]; -45.9% in assay [2]; -17.1% in assay [3]; 3.65% in assay [4]; -15.8% in assay [5]; 1.05% in assay [6].

Regarding `Cc1cc(=O)[nH]c(N/N=C/C=C/c2ccccc2)n1`, the growth inhibition is -35.4% in assay [1]; -25.7% in assay [2]; -17.1% in assay [3]; -15.8% in assay [4]; -15.8% in assay [5]; -25.9% in assay [6].

`COc1ccccc1C(=O)Oc1ccc(OC(=O)c2ccccc2OC)c(C(C)=O)c1`: the growth inhibition in assay [1] is 16.6%; in assay [2], -1.85%; in assay [3] it was 0%; in assay [4], 3.25%; in assay [5], 20.2%; in assay [6], 35.4%.
